Measurements taken from ChEMBL document CHEMBL4513216, “Probing the Open Global Health Chemical Diversity Library for Multistage-Active Starting Points for Next-Generation Antimalarials” (ACS Infect Dis, 2020).
The whole screen tested about 65,000 compounds, of which about 2,100 (3.2%) showed an effect of 50% or more. The median lay at about -52%. Many of the other results were omitted from the sample, so strong results are more common in it than they were.

Test system: Plasmodium falciparum
Test: Screen against P. falciparum Asexual Blood Stage (ABS), at 5uM
Assay type: functional, Dd2
Conditions: tested at 5 uM

| Structure (SMILES) | INHIBITION |
| --- | --- |
| CCOc1nnc(CN2CCN(CCOC)C(C)C2)s1 (configuration not stated) | 1.7% |
| CCC(NC(N)=O)c1ccccc1OCC(=O)N1CCCC1 (configuration not stated) | -37.9% |
| CNC(=O)C1(N2CCC[C@H]2C(=O)NC2CC2)CCCCC1 | -145% |
| O=C(c1c(F)cc(Br)cc1F)N1CCc2cnccc21 | -110% |
| CN(Cc1ccsc1)C(=O)c1cc2c([nH]c1=O)CCCC2=O | -198% |
| O=C(NCc1ccccc1Cl)c1[nH]nc2c1CS(=O)(=O)CC2 | -148% |
| COc1ccc(CNCc2c(C(C)C)nn(C)c2N(C)C)cn1 | -26.4% |
| CNS(=O)(=O)c1cccc(C(C)NCc2cccc(O)c2)c1 (configuration not stated) | 3.69% |
| CCOC1(C)C(=O)c2ccccc2N1Nc1ccccc1C(=O)CC (configuration not stated) | -50.6% |
| Cc1cc(NCc2cc3n(n2)CCCN(C(=O)C2CCC2)C3)nc(N)n1 | -79.3% |
| Clc1ccc(C(CNCc2ccncc2)n2cccn2)cc1 (configuration not stated) | -50.1% |
| Cn1ccnc1CN1CCC2(CC1)CN(Cc1cccnc1)C(=O)CO2 | -38.8% |
| Cc1c(C)n(Cc2ccccn2)c2nc3c(c(N)c12)CCCCCC3 | 60.3% |
| COc1ccc(C)c(NC(=O)NCc2ncnn2C)c1 | -80.2% |
| CC(=O)Nc1ccc(C(=O)N(C)Cc2ccc(F)cc2F)s1 | -10.9% |
| CCOCCCNC(=O)c1cc(C)nc(N2CCCCC2)n1 | -133% |
| CC(C)NC(=O)c1sc2ccccc2c1C1CCC(CN)CC1 (configuration not stated) | 0.324% |
| Fc1ccc(CN2C[C@@H]3OCCN(CC4CCCO4)[C@@H]3C2)cc1 (some centres not stated) | -2.84% |
| Cc1ccc(CC(=O)N2CCC(Nc3ccc(C)nn3)CC2)cn1 | 18.7% |
| COc1ccccc1-c1ncc(CN2C[C@@H](N(C)C)[C@H](C(C)C)C2)s1 | 54.7% |
| CN(C)c1nc(N)nc(CN2CCCC2c2cccs2)n1 (configuration not stated) | 52% |
| Cc1ccc(CN2CCC3(CCCN(Cc4ccc(F)c(F)c4)C3)C2)o1 (configuration not stated) | 28.1% |
| O=C(NCCc1cccs1)[C@]12COC[C@H]1CN(Cc1ccncc1)C2 | -31% |
| O=C(CCN1C(=O)CCC1=O)Nc1ccc(OCC(F)(F)F)nc1 | -54.8% |
| COc1c(CNC2CCc3ccccc32)c(C)nn1C (configuration not stated) | 33.9% |
| CC(C)CC1CC(=O)Nc2c1cnn2Cc1ccco1 (configuration not stated) | -129% |

| Structure (SMILES) | INHIBITION |
| --- | --- |
| O=C(CNC(=O)c1cnccn1)Nc1ncc[nH]1 | -51.8% |
| Cc1cc(C)c2nc(CN3CCCC(c4cc[nH]n4)C3)cc(O)c2c1 (configuration not stated) | 54.4% |
| Cc1ccc(C)c(S(=O)(=O)NC(=O)c2ccc(C)[nH]c2=O)c1 | -134% |
| CN1[C@@H]2CC[C@H]1CN(c1nc(-c3ccncc3)nc3c1cnn3C)CC2 | -86.6% |
| CC(NCC(N)=O)c1c(F)cccc1Cl (configuration not stated) | -21.3% |
| CCn1cc2c(n1)CN(Cc1nccs1)CC2COCC1CC1 (configuration not stated) | -9.1% |
| COc1cc(CNCc2ccnc(N3CCOCC3)c2)cc(OC)c1 | -50.4% |
| Cc1csc2c(N3CCC(NCCCc4cnn(C)c4)CC3)ncnc12 | -10.6% |
| CC(NC(=O)N1CCN(c2ncccn2)CC1)c1ccc(C#N)cc1 (configuration not stated) | 19.1% |
| COCC(=O)Nc1ccc(-c2noc([C@@H]3CCCN3)n2)cn1 | 52.6% |
| CC(C)CN1C(=O)C2(CCN(CC3CCOCC3)C2)c2ccccc21 (configuration not stated) | 39.6% |
| CC(C)(C)c1cc(NC(=O)CN2CCCC2Cn2cccn2)on1 (configuration not stated) | -91.6% |
| CNS(=O)(=O)c1ccc(CNC(=O)Nc2cn[nH]c2)cc1 | -94.2% |
| CC(C)[C@@H]1CN(CCOc2ccccc2)C[C@H]1NS(=O)(=O)N(C)C | 40.3% |
| CCc1nc(NCCCn2cccn2)c2c(n1)c(C)nn2CC | -75.8% |
| Cc1ccccc1C1(C(=O)NCCN2CCCCC2C)CCOCC1 (configuration not stated) | 28.2% |
| CO[C@H]1C[C@@H](O)C12CCN(C(=O)CCCOc1ccccc1)CC2 | -224% |
| CN(C)CCN1CCCC12CCCN(Cc1ccco1)C2 (configuration not stated) | -71.8% |
| Cc1ccc(C(C(=O)NCCN2CCCCCC2)N(C)C)cc1 (configuration not stated) | 58.5% |
| CCn1nc(C)c2nc(C(C)C)nc(NCCc3ccc(O)cc3)c21 | -3.69% |
| Cc1csc(CCCNC(=O)NC2CC(=O)N(C(C)(C)C)C2)n1 (configuration not stated) | -57% |
| COc1ccc(CNC(C)c2cccc(Cl)c2)c(OC)c1OC (configuration not stated) | 43.3% |
| Cc1csc(CCCNC(C)CC(=O)Nc2cccc(C)c2C)n1 (configuration not stated) | 50.9% |
| CNC(=O)c1cccnc1N1CCC(Oc2ccc(F)cc2)CC1 | -88.2% |
| CC(C)c1ccc(C(CN)N2CCc3sccc3C2)cc1 (configuration not stated) | 69.8% |
| CC(Nc1ncnc2c1CCNCC2)c1nc2c(s1)CCCC2 (configuration not stated) | 9.93% |

| Structure (SMILES) | INHIBITION |
| --- | --- |
| COc1ccc2c(c1)CC(C1CCOCC1)N(C(=O)c1cnccn1)C2 (configuration not stated) | -108% |
| CN(C)C1(CNC(=O)C2CCCN2Cc2ccc(F)cc2)CCOCC1 (configuration not stated) | 68.7% |
| O=C(CCN1CCCC1c1cccc2c1OCCO2)N1CCOCC1 (configuration not stated) | -24.9% |
| CSc1ccc(CN(C)C(=O)c2cc3c([nH]c2=O)CCCC3=O)cc1 | -31.6% |
| CCS(=O)(=O)N[C@H]1CN(Cc2noc(COC)n2)C[C@@H]1C1CC1 | -96.2% |
| CC(C)[C@@H]1CN(CCCOc2ccc(F)cc2)C[C@H]1NS(C)(=O)=O | 53.7% |
| CC(C)c1nnc2n1CCN(C(=O)Cc1csc(C(C)(C)C)n1)C2 | 20.2% |
| CCn1cc(CNC(=O)CCn2ncc3c(Cl)cccc32)cn1 | -21.7% |
| CCC[C@H]1CN(S(=O)(=O)c2cc(C)ccc2C)C[C@@H]1N | 68.6% |
| CN(C)S(=O)(=O)N(C)C(c1cccc(F)c1)c1ccccn1 (configuration not stated) | -27.6% |
| Cc1ccccc1C1(C(=O)NCCN2CCCC2)CCOCC1 | -5.04% |
| Cc1nc2c(c(N(C)Cc3ccccc3-n3cccn3)n1)CCNCC2 | -3.02% |
| OC1(CN2CCCCC2)CCN(c2cc(C(F)(F)F)ccn2)C1 (configuration not stated) | 39.2% |
| CN(C)c1ccc(-c2cc(C(=O)O)cc(S(=O)(=O)NC3CC3)c2)cc1 | 57.2% |
| CC(C)(CNc1c(C#N)cnc2ccc(Cl)cc12)C(N)=O | 11.4% |
| COCCN(Cc1ccc(C)cc1)CC1CCOC1 (configuration not stated) | -104% |
| COc1ccc([C@@H]2CN(Cc3cccnc3N)C[C@H]2N(C)C)cc1 | 53.9% |
| O=C(CCN1CCCC(CC2CC2)(C(=O)O)C1)NC1CCCC1 (configuration not stated) | -79.9% |
| O=C1CC2(CCCNC2)C(=O)N1Cc1ccc(F)cc1 (configuration not stated) | -26% |
| CN(Cc1noc(C2CC2)n1)C1CCN(Cc2cccc(F)c2F)C1 (configuration not stated) | 26.6% |
| CCCC(C)NC1CCN(c2ccc(-n3ccnc3C)cc2)CC1 (configuration not stated) | 52.3% |
| CCCn1cc(-c2cc(-c3cc(CC)n[nH]3)c(C#N)c(N)n2)c(C)n1 | -20.1% |
| CC(C)CNC(=O)[C@H]1C[C@H]2CN(C(=O)Nc3ccc(F)cc3)C[C@@H]1O2 | -5.8% |
| CCc1c(C)sc2ncnc(N3CC[C@@H](N4CCOCC4)[C@H](O)C3)c12 | -2.01% |
| O=C(c1occc1CN1C(=O)Cc2ccccc21)N1CCCCCC1 | 3.14% |
| O=C(OCC1CCN(c2ccccc2)C1)c1cscn1 (configuration not stated) | 0.13% |

| Structure (SMILES) | INHIBITION |
| --- | --- |
| COc1ccc(C2CCCCCN2S(C)(=O)=O)cc1 (configuration not stated) | -92.8% |
| Cn1ncc2c1CCCC2NCc1cccc2c1OCCCO2 (configuration not stated) | -48.9% |
| CCNC(=O)NC(=O)C(C)N(C)CCOc1ccccc1C (configuration not stated) | -80.5% |
| Cc1cnn(CC2CCN(CC(O)c3ccc(F)cc3)CC2)c1 (configuration not stated) | 29.3% |
| Cc1cccc(CN(Cc2ccccn2)Cc2ncc(C(C)(C)C)o2)c1 | 60.4% |
| NC(=O)c1cccc(CN2CCc3c(ncn3C3CC3)C2)c1 | -158% |
| COc1ccc(C2=Nn3c(CCN)nnc3-c3ccccc3C2)cc1 | 32.1% |
| Cc1nc(C)n(CC2CCCCN2CC(=O)Nc2c(C)n[nH]c2C)n1 (configuration not stated) | 54.2% |
| COc1ccc(CCN2CCCC(CN(C)Cc3ccc(C)o3)C2)cc1 (configuration not stated) | -45.9% |
| CC(=O)N1CCCC(c2nc(N(C)C)ncc2-c2cccc(F)c2)C1 (configuration not stated) | -1.35% |
| COc1cccc(CNC2CCc3ccc(C)cc32)n1 (configuration not stated) | 60.8% |
| CCc1nc(C2NC3(CCCC3)C(=O)N2CC2CC2)cs1 (configuration not stated) | -67.6% |
| COc1cc(F)c(NCc2nc3ccccc3n2C)cc1OC | -381% |
| COc1ccc(C(NCc2ccc(C#N)cc2)C2CC2)cc1 (configuration not stated) | 60.9% |
| Cn1cnc(S(=O)(=O)N2CCCc3cc(F)cc(F)c32)c1Cl | -84.8% |
| O=C(CCc1nccs1)N1CCN(c2ccccn2)CC1 | -127% |
| N#CC(NC(=O)CCCOc1cccnc1)c1ccc(F)cc1F (configuration not stated) | -69.7% |
| O=C(O)C1(Cc2ccc(-c3cccs3)cc2)CCNC1 (configuration not stated) | -44.3% |
| CCc1nc(CN2CCCN(c3nn4cc(C)nc4s3)CC2)no1 | -69% |
| O=C(C1CNCCN1C(=O)CCOc1ccccc1)N1CCOCC1 (configuration not stated) | -116% |
| CN(C)C1CCC2(CCN(Cc3cccnc3)CC2)c2ccccc21 (configuration not stated) | 31.3% |
| Cc1nn(C)c(Cl)c1C1CCCN1CC(=O)NCc1ccco1 (configuration not stated) | -24.5% |
| CCN(CCO)Cc1ccc(Br)c2cccnc12 | 54.2% |
| CN(C)c1ncc(-c2ccc(C(N)=O)cc2)c(C2CCNC2)n1 (configuration not stated) | -37.9% |
